Compounds with a hit are over-represented: about 4% of the library has one in this group of screens.
Peg3 promoter = inhibitors of Peg3 promoter. HeLa PEG-Prom luciferase reporter, luminescence, overnight. inhibition, % at 20 µM. 360,000 tested, 1.7% active. AID 588405;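 active = inhibition of at least 50% at 20 µM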
TWEAK Fn14 block = blocks TWEAK-Fn14 interaction in a reporter cell assay | TWEAK-stimulated Fn14 reporter cells, luciferase luminescence, 8 h | inhibition, % at 10 µM | 360,000 tested, 2% active | AID 1159606; in the data active = inhibition above about 50%
TROY signal inh = blocks TROY-dependent signaling in reporter cells. Q293 LMP1-TROYcd NF-kB luciferase reporter, 4 h. 360,000 tested, 0.98% active. inhibition, % at 10 µM;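 active = compounds whose plate-normalised and pattern-corrected inhibition of the luciferase reporter signal at the single screening dose is 50% or more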
KKLEB cytotox = counter-screen for CF NF-kB inhibitors: cytotoxicity. KKLEB CF airway cells viability, ATPlite luminescence, overnight; stronger effect = lower value; cells stimulated with P. aeruginosa culture filtrate. activity change (cytotoxicity), % at 5 µM. 360,000 tested, 0.36% active;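 active = corrected activity change at or below -50% at 5 µM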
HIF-2a inh = HIF-2a inhibition; 786-0 RCC cells HIF-2a reporter, luciferase luminescence, overnight; AID 624352; 360,000 tested, 0.72% active; inhibition, % at 18.8 µM;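 active = inhibition of the luminescence signal of 40% or more relative to plate controls, in a single-dose primary screen at 18.75 µM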
CF NFkB block = blocks PAF-induced NF-kB reporter in cystic fibrosis cells; KKLEB NF-kB-GFP reporter, GFP fluorescence overnight; inhibition, % at 5 µM; 360,000 tested, 0.86% active;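 active = at least 50% inhibition at 5 µM, scaled per plate between neutral and stimulator controls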;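 also: PAF is a Pseudomonas aeruginosa culture filtrate used as stimulus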
Each line names hits and unclear results; the compound was inactive in the other large screens.

O=C(O)c1ccc(N=Nc2c(O)[nH]c3cc(Cl)ccc23)cc1	TWEAK Fn14 block 55.2
CCOc1ccccc1C(=O)NCC(=O)NCCSc1ccc(Br)cc1	none
O=C(CSc1nnc2c(n1)[nH]c1ccccc12)NCc1ccccc1F	none
COc1cccc(-c2cc3nc(-c4ccccc4)cc(N4CCN(C(=O)c5ccoc5)CC4)n3n2)c1	Peg3 promoter 72
COC(=O)c1c(NC(=O)C(Cl)Cl)sc2c1C(C(=O)OC)CC2 (configuration not stated)	Peg3 promoter 81
CSc1ncnc2c1ncn2CCCNC1CCN(Cc2ccccc2)CC1	none
COc1ccccc1N1CCN(C(=O)c2oc3ccccc3c2C)CC1	none
COc1ccc([C@H]2C[C@@H](O)[C@H](n3cc(COC(=O)c4ccccc4)nn3)CN2CC2CCCCC2)cc1	Peg3 promoter 52.2
NNC(=O)CN1CCN(c2ncc(C(F)(F)F)cc2Cl)CC1	none
COc1cc2c(O)c3c(c(-c4ccc5c(c4)OCO5)c2cc1OC)C(=O)OC3	Peg3 promoter 80.6, KKLEB cytotox -73.1, CF NFkB block 76.5
Cc1nc2ccccc2c(=O)n1-c1cccc(NC(=O)c2cccs2)c1	none
COc1ccc(C(C(=O)NC2CCCC2)N(C(=O)c2snc(-c3ccc(F)cc3)c2N)c2cccc(F)c2)cc1 (configuration not stated)	Peg3 promoter 50.6
Cc1ccc2nc(SCC(=O)NC3CCS(=O)(=O)C3)[nH]c2c1 (configuration not stated)	none
COc1ccc(C(=O)CC(C#N)c2ccc3c(c2)OCO3)cc1OC (configuration not stated)	none
COc1cc(OC)c(NC(=O)c2cc3ccccc3cc2O)cc1Cl	TWEAK Fn14 block 94.1, TROY signal inh 57.4
O=C(NC12CC3CC(CC(C3)C1)C2)c1ccc(Br)o1	none
CN1C(=O)CC(c2ccco2)Sc2ccccc21 (configuration not stated)	none
C[C@@H]1CC2[C@@H]3CC[C@H]4CC(=O)CC[C@]4(C)C3=CC[C@]2(C)[C@@]1(O)C(=O)CO (some centres not stated)	none
Cc1ccc2cc(C)c3nnc(SCC(=O)NCc4ccco4)n3c2c1	TWEAK Fn14 block 52
C=CCN(CC=C)C(=S)NC(=O)/C=C/c1ccc(C)cc1	TWEAK Fn14 block 63
O=C(Nc1nc2ccc(SC(F)F)cc2s1)c1ccc(NS(=O)(=O)c2ccc(F)c(F)c2)cc1	TWEAK Fn14 block 71, TROY signal inh 54
CCN(CC)CCNC(=O)CSc1c2c(nc3cc(Cl)ccc13)CCCC2	Peg3 promoter 78
Cc1ccc(C(=O)N2CCCCC2C(=O)O)cc1S(=O)(=O)N1CCCCC1 (configuration not stated)	none
CCN(C(=O)COC(=O)/C=C/c1ccc2c(c1)OCO2)c1c(N)n(Cc2ccccc2)c(=O)[nH]c1=O	none
COCCNc1ncnc2c1ncn2[C@H]1CN(Cc2ccc(-c3ccccc3)cc2)C[C@@H](CO)O1	none
O=c1c2cn(Cc3ccc(F)cc3)c3ccccc3c-2nn1Cc1ccc(F)cc1	none
CC(=O)Nc1ccc(C(=O)OCc2ccc(Cl)c(Cl)c2)cc1	TWEAK Fn14 block 93.9, TROY signal inh 86.3
O=C(NNC(=O)c1ccccc1-n1cccc1)c1ccc(Cl)c(Cl)c1	none
Cn1cccc1Cc1nnc(SCC(=O)N2CCCc3ccccc32)n1-c1ccc(F)cc1	none
COC(=O)C[C@H]1C=C[C@@H](NC(=O)Nc2c(C)noc2C)[C@@H](CO)O1	none (no result: Peg3 promoter, TWEAK Fn14 block, TROY signal inh, KKLEB cytotox, CF NFkB block)
O=S(c1cc(Cl)cc(Cl)c1O)c1cc(Cl)cc(Cl)c1O	TROY signal inh 54.1 (no result: Peg3 promoter, KKLEB cytotox, CF NFkB block)
CC1=C(C(=O)N2CCCCCC2)CC(CC(=O)NCCCN(C)C)C(=O)N1Cc1ccccc1 (configuration not stated)	none
Cc1ccc(C)c(N2CCN(C(C(=O)NC3CCCC3)C(C)C)CC2)c1 (configuration not stated)	none (no result: Peg3 promoter, TWEAK Fn14 block, TROY signal inh, KKLEB cytotox, CF NFkB block)
OC1(c2nc3ccccc3[nH]2)CCCCC1	none
CCOC(=O)C1=C(C)NC(=O)NC1c1ccc(-c2ccccc2F)o1 (configuration not stated)	TROY signal inh 54
COc1ccc(-n2nc3c(c2NC(=O)C(C)Oc2ccccc2)CS(=O)(=O)C3)cc1 (configuration not stated)	none
Cc1ccc(Sc2ccc(/C=C3/C(=O)NN(c4ccccc4)C3=O)o2)cc1	TWEAK Fn14 block 89.0
CC(C)N(Cc1ccccc1)C(=O)COC(=O)c1cnc(Cl)c(Cl)c1	Peg3 promoter 83
O=C(NCc1cccs1)c1nc2c(nnn2Cc2ccccc2Cl)c(=O)[nH]1	Peg3 promoter 103.6, TWEAK Fn14 block 96.4, TROY signal inh 83.0, KKLEB cytotox -76.2, HIF-2a inh 75.6, CF NFkB block 88.4
C#CCN(C[C@H]1[C@H](OC(=O)NC2CC2)[C@H](OC(=O)NC2CC2)C[C@@H](C(=O)OC)[C@H]1C(=O)OC)S(=O)(=O)c1ccc(C)cc1	none
Cn1c(=O)c2c(ncn2CC(=O)OCCCC(=O)c2ccc(Br)cc2)n(C)c1=O	none
FC(F)(F)c1cccc(NC(=S)NC(c2ccccc2)c2ccccc2)c1	Peg3 promoter 50.1
Cc1c(NC(=O)c2ccc(NS(=O)(=O)c3ccc(F)c(F)c3)cc2)c(=O)n(-c2ccccc2)n1C	none
C=CCN=C1NN=C(c2ccc3c(c2)OCCO3)CS1	TWEAK Fn14 block 67, TROY signal inh 69
Cc1ccc(C(=O)Nc2sc(C)c(-c3ccccc3)c2C(N)=O)cc1[N+](=O)[O-]	TWEAK Fn14 block 98, TROY signal inh 87
O=C(Nc1ccc2oc(-c3ccccc3F)nc2c1)c1ccc2c(c1)OCCO2	TWEAK Fn14 block 72, TROY signal inh 60
CSc1ccccc1NC(=O)COc1ccc(Cl)cc1Cl	none
N#CC(c1ccc(Cl)cc1)c1ccc2c(C(F)(F)F)cc(C(F)(F)F)nc2n1 (configuration not stated)	Peg3 promoter 51.6, TWEAK Fn14 block 65.1, TROY signal inh 79.1, KKLEB cytotox -74.5, CF NFkB block 67.2
Cc1noc(C)c1COC(=O)c1ccc(S(=O)(=O)N2CCCCC2)cc1	none
O=C(Nc1ccc(F)cc1F)NC1CCN(Cc2c(F)cccc2Cl)CC1	none
CC(=O)Nc1ccc(S(=O)(=O)NCC(=O)NCCCc2ccccc2)cc1	TWEAK Fn14 block 51
Cc1onc(-c2c(F)cccc2Cl)c1C(=O)Nc1sc2c(c1C(N)=O)CCC2	Peg3 promoter 51.9
Cc1ccc(C(=O)CSc2nccn2-c2ccccc2)cc1	TROY signal inh 50.7
CCC(C)n1ncn(-c2ccc(N3CCN(c4ccc(OCC5COC(Cn6cncn6)(c6ccc(Cl)cc6Cl)O5)cc4)CC3)cc2)c1=O (configuration not stated)	CF NFkB block 63.4
CC(C)(CC(=O)N1CCN(c2ccc(Cl)cc2)CC1)CC1=NS(=O)(=O)c2ccccc2N1	TWEAK Fn14 block 54
COC(=O)C(C#N)C(=C1C(=O)CC(C)(C)CC1=O)c1ccc(O)cc1 (configuration not stated)	KKLEB cytotox -50
Cc1ccc(C(=O)N2C(=S)C(c3ccc(F)cc3)=NC23CCN(C)CC3)cc1	Peg3 promoter 90.0
CCc1nc2ccc(C(=O)N3CCCCC3)cn2c1N(CCC(C)C)CCN(C)C	none
Cc1ccc2oc(C(Cl)(Cl)Cl)cc(=O)c2c1	Peg3 promoter 63, TWEAK Fn14 block 64
O=C(Nc1cc(C(F)(F)F)ccc1N1CCOCC1)c1ccccc1F	TWEAK Fn14 block 62 (no result: TROY signal inh)
CCN=c1scc(-c2ccccc2)n1/N=C/c1ccccn1	TWEAK Fn14 block 92, TROY signal inh 77
CCc1ccc(C2c3[nH]c4ccccc4c3CCN2C(=O)CN2CCN(CC)CC2)cc1 (configuration not stated)	Peg3 promoter 84.1

Bioassay records deposited in PubChem by Sanford-Burnham Center for Chemical Genomics.
